# Results as given in PubChem BioAssay AID488969 (Vanderbilt High Throughput Screening Facility, 2010).
# Whole data set: some 110,000 compounds, median “z-score” near -0.1, cut for the highest 2% near 2. The list comes from a sample in which the highest values are over-represented; it also holds similar structures and randomly drawn compounds. Calls of active or inactive are those of the source.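 Rule for the calls: active = z-score in the third read window above 3 or below -3; inactive = the rest.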
# Molecular target: Metabotropic glutamate receptor 8 (Rattus norvegicus) (UniProt P70579)
# Assay: rat mGluR8 modulators via GIRK flux, primary screen, cell-based, thallium flux, HTS (AID 488969)
# Conditions: HEK293 rat mGluR8, GIRK (G protein-gated inwardly rectifying potassium channel) thallium flux, FluoZin2; at 10 µM; stronger effect = higher value; submaximal glutamate (EC20) added with thallium
# Sequence of Metabotropic glutamate receptor 8 (Rattus norvegicus) (P70579 whole entry, looked up): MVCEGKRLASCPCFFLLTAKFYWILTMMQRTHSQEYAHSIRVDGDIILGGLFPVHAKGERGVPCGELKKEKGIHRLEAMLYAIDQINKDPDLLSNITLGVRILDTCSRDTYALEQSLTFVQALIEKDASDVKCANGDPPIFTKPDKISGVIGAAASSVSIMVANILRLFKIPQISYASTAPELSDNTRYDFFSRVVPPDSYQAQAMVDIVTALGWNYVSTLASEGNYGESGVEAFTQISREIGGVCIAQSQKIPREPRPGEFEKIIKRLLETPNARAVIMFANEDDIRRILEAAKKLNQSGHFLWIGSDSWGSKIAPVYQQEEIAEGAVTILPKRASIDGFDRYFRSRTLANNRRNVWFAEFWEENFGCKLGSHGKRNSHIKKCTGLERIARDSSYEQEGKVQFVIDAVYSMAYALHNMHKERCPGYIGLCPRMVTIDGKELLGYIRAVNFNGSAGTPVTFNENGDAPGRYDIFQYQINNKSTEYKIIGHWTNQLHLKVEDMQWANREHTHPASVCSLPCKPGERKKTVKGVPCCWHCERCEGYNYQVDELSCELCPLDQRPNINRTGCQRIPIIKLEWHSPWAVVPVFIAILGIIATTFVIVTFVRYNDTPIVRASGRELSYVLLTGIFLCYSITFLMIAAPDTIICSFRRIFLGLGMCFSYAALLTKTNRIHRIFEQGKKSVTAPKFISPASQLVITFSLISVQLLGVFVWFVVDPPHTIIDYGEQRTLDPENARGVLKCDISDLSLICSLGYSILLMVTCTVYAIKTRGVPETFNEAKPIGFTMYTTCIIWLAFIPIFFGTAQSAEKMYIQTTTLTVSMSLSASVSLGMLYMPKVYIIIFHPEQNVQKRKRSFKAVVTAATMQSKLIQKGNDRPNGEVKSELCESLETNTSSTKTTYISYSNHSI
row,Structure (SMILES),z-score
1,CC(C)Oc1ccc(Cc2cnc(N)nc2N)cc1,1.03
2,N#Cc1cccc(NC(=O)Nc2cccs2)c1,2.55
3,CN1CCN(C(=O)c2ccc3c(=O)n(Cc4ccco4)c(=S)[nH]c3c2)CC1,0.757
4,Cc1cc(C)n(-c2ccc(C(=O)OCC(=O)Nc3ccc(Cl)cc3[N+](=O)[O-])cc2)n1,-0.362
5,CCN1CCN(C(=O)C2CCN(C(=O)c3cc4sccc4n3CC)CC2)CC1,2.56
6,CCN(CC)CCCNC(=O)c1ccc(Cl)c(S(=O)(=O)Nc2ccccc2OC)c1,-0.0127
7,COc1ccc(C(=O)N2CCN(C3CCC(c4ccccc4)CC3)CC2)cc1OC (stereo not given),-1.61
8,Clc1ccc(/C=N/Nc2nnc(Cl)c3ccccc23)cc1,0.242
9,CCOC(=O)CNS(=O)(=O)c1ccc(C(=O)O)cc1,0.207
10,Cc1cccc2cc(CN(Cc3ccc(F)cc3)C(=O)C(F)(F)F)c3nnnn3c12,-0.681
11,Cc1ccc(C(=O)NC(C)c2ccc(F)cc2)cc1 (stereo not given),-0.249
12,Cc1ccc2cccc(S(=O)(=O)Nc3c(C)n(C)n(-c4ccccc4)c3=O)c2n1,-0.0715
13,CN(C)CCCN1C(=O)c2oc3ccccc3c(=O)c2C1c1cccs1 (stereo not given),2.78
14,O=C(CSCC(=O)N1CCN(c2ccccc2)CC1)Nc1nc(-c2ccc(Cl)s2)cs1,0.16
15,Cc1ccc(NC(=O)COC(=O)c2ccc([N+](=O)[O-])s2)c(C)c1,0.229
16,CCOC(=O)c1c(NC(=O)c2ccccc2N(C)S(=O)(=O)c2ccccc2)sc2c1CCCC2,-0.168
17,CCC(C(=O)OC)n1cnc2c(nnn2-c2ccc(OC)cc2)c1=O (stereo not given),-0.912
18,COc1cccc(-n2c(SCC(=O)NCCC3=CCCCC3)nc3n[nH]c(C)c3c2=N)c1,8.62 (active)
19,COCCN(CCOC)C(=O)CC(=O)N(CCOC)CCOC,0.0459
20,COc1cc2cc(CN(CCc3ccccc3C)C(=S)NCCCN(C)C)c(=O)[nH]c2cc1OC,0.66
21,O=C(NNC(=O)c1ccc(Cl)cc1Cl)c1ccncc1,0.97
22,O=C1C2C(c3ccccc3)C=CC(c3ccccc3)C2C(=O)N1c1ccncc1 (stereo not given),-0.325
23,Cc1ccccc1NC1=NC(=S)N(c2ccccc2)C12CCOC(C)(C)C2 (stereo not given),12.6 (active)

row,Structure (SMILES),z-score
1,CCCCOc1ccc(C(C)NC(=O)CCS(=O)(=O)Cc2ccccc2Cl)cc1 (stereo not given),0.131
2,COc1ccc(OC)c(C2C(C(N)=O)=C(C)Nc3nc(-c4cccc(Cl)c4)nn32)c1 (stereo not given),1.16
3,Clc1cccc(Cl)c1CO/N=C/c1c(-c2ccccc2)nc2n1CCS2,-0.177
4,C/C(=N\NC(=O)c1csc(C)c1C)c1ccco1,0.816
5,Clc1ccc(C(c2nnnn2C2CCCC2)N2CCSCC2)cc1 (stereo not given),-0.998
6,Cc1nn(C(C)C(=O)N2CCCCC2)c(=O)c2c1sc1ccccc12 (stereo not given),-0.115
7,COc1ccc(C(C(=O)NC2CCCCC2)N(CC2CCCO2)C(=O)C2COc3ccccc3O2)cc1OC (stereo not given),-0.167
8,O=C(NCc1ccccc1)/C(=N\O)c1ccccc1,0.503
9,OCCNCCOc1ccccc1-c1ccccc1,-0.00757
10,Cc1cc(F)ccc1NCC(=O)Nc1ccccc1Br,1.92
11,O=C(NC(Nc1nc2ccccc2s1)(C(F)(F)F)C(F)(F)F)c1ccccc1,-0.124
12,CC(C)(C)C1CCC(OCC(O)CN2CCN(Cc3ccccc3)CC2)CC1 (stereo not given),-0.106
13,COC(=O)c1sc2nc(SCc3ccccc3C#N)n(N)c(=O)c2c1C,0.247
14,Cc1ncsc1CCOC(=O)C1C2CC3CC(C2)CC1C3 (stereo not given),0.00939
15,O=C1C=C(NCc2ccco2)CCC1,2
16,COc1cc(C(=O)NCc2cn3ccsc3n2)cc(OC)c1OC,-0.0269
17,CC(=O)/C(=N/Nc1ccccc1)Sc1nnc(C(O)c2ccccc2)n1-c1ccccc1 (stereo not given),-0.33
18,Cc1ccc(/C([O-])=C(/C(=S)NCc2ccco2)[n+]2ccccc2)cc1,-0.112
19,Cn1c(SCC(=O)NC(C)(C)C)nc(O)cc1=O,-0.0162
20,CCCn1c(SC(C(=O)Nc2cccc(OC)c2)c2ccccc2)nc2ccccc2c1=O (stereo not given),-0.276
21,CCN(CC)C(=O)Oc1ccc2cc(Br)ccc2c1,0.935
22,CC1Cc2ccccc2N1C(=O)CCNS(=O)(=O)c1cccc2nsnc12 (stereo not given),0.906
23,CCCCOC(=O)c1ccc(NC(=O)c2cnccn2)cc1,0.00424

row,Structure (SMILES),z-score
1,O=S(=O)(NC1CC1)c1ccc(S(=O)(=O)N(Cc2ccccn2)C2CCCC2)cc1,-0.114
2,O=C(NCc1ccc(Cl)cc1)C(=O)NCC1OCCN1C(=O)c1cccs1 (stereo not given),-0.152
3,CCOC(=O)c1nnc(-c2ccccc2)nc1Oc1ccccc1Cl,-0.346
4,CCNC(=O)C1CC(=O)N(CC)C(=Nc2cc(Cl)c(O)c(Cl)c2)S1 (stereo not given),0.28
5,CC(C)=CC(=O)Nc1nnc(-c2ccccc2)s1,-0.169
6,O=C(c1ccccc1NS(=O)(=O)c1cccs1)N1CCCC1,0.676
7,CN(C)CCNc1ncnc2c1cnn2-c1ccc(Cl)cc1,3.51 (active)
8,CC(=O)c1cn(CC(=O)NCc2ccco2)c2ccccc12,-0.774
9,O=C(NCc1cccnc1)c1ccc2c(=O)n(CCCN3CCCC3=O)c(=S)[nH]c2c1,-0.116
10,CCOC(=O)c1c(CN(CC)CC)oc2cc(Br)c(O)cc12,-1.27
11,O=C(NC(=S)Nc1ccc(N2CCOCC2)cc1)c1ccco1,3.46 (active)
12,CCCc1cc(=O)[nH]c(SCC(=O)N2N=C(c3ccc(Cl)cc3)CC2c2ccco2)n1 (stereo not given),-0.126
13,Cn1c(=O)cc(SCC(=O)NCCC2=CCCCC2)c2ccc(Cl)cc21,-0.0516
14,CN(C)CCn1c(NC(=O)c2ccc(Cl)cc2)nc2ccccc21,0.381
15,Cc1ccc(S(=O)(=O)N2CCCC2C(=O)Nc2cc(C)on2)cc1 (stereo not given),0.4
16,CCN(c1ccccc1)S(=O)(=O)c1cc(C(=O)Nc2cccc(Cl)c2)ccc1F,-0.0119
17,O=C(Nc1nc(-c2ccccc2)c(-c2ccccc2)o1)c1ccc(F)cc1,13.5 (active)
18,CC(C)=NNc1nc(-c2ccccc2)cs1,-0.203
19,CC(C)CCNC(=O)CO/N=C/c1ccccc1OC(F)F,-0.572
20,O=C(CSC1=Nc2ccccc2C2=NC(c3ccccc3)C(=O)N12)NCC1CCCO1 (stereo not given),2.65
21,N/C(=N\OC(=O)Cc1ccccc1)c1ccc(Br)cc1,2.92
22,CC(C)(C)c1ccc(-c2conc2N)cc1,2.09
23,Cc1ccccc1NC(=O)COC(=O)/C=C/c1cn(-c2ccccc2)nc1-c1cccnc1,-0.0968

row,Structure (SMILES),z-score
1,O=C(NC(=S)Nc1ccccc1)c1csnn1,12.4 (active)
2,CCn1c(SCc2nc(-c3ccccc3)no2)nnc1-c1ccco1,-0.421
3,CNC(=O)CCCCCNS(=O)(=O)c1ccc(C)cc1,0.0156
4,CCOC(=O)N1CCN(C(=O)CCCn2c(=S)[nH]c3ccccc3c2=O)CC1,-0.357
5,O=C(NC(=S)NCCN1CCOCC1)c1ccccc1Cl,-0.177
6,CCN(CC)CCCNc1oc(-c2cccc(Cl)c2)nc1C#N,1.31
7,CCOC(=O)c1sc(C)c(C(=O)NC2CCCCC2)c1N,3.33 (active)
8,COc1ccc(-c2nsc3c(SCC(=O)Nc4cc(C)ccc4C)ncnc23)cc1,0.00156
9,COc1cccc(/C=N/n2c(=S)n(C)c3cc(C)c(C)cc32)c1OC,0.276
10,COc1ccccc1NC(=O)CSc1ccc2nnc(-c3cccnc3)n2n1,-0.277
11,COC(=O)c1ccccc1NC(=S)NC(NC(=O)c1ccco1)C(Cl)(Cl)Cl (stereo not given),15.3 (active)
12,COc1ccccc1-n1c(SCC(=O)NC2CCS(=O)(=O)C2)nc2cc([N+](=O)[O-])ccc21 (stereo not given),-0.116
13,Fc1ccc(NC(=S)Nc2ccccc2OC(F)F)cc1Cl,6.05 (active)
14,COc1ccc(OCC(=O)Nc2ccccc2O)cc1,-0.431
15,CCOC(=O)N1CCN(CC(=O)Nc2ccc(C)c(Br)c2)CC1,-0.241
16,C=CCNC(=O)/C(=C\c1ccc2c(c1)OCO2)NC(=O)c1ccc(Br)cc1,-0.116
17,CCc1cccc(CC)c1NC(=O)COC(=O)CCc1cc(OC)c(OC)c(OC)c1,-0.0755
18,O=C(NC(=S)Nc1ccc(N2CCOCC2)cc1)c1cccc(Cl)c1,4.95 (active)
19,COCCn1c(C)cc(C(=O)COC(=O)c2cncc(Br)c2)c1C,0.145
20,COc1ccc(-c2noc(CCC(=O)Nc3cc(Cl)c(OC)cc3OC)n2)cc1,-0.134
21,O=C1CC(N2CCN(Cc3ccccc3)CC2)C(=O)N1c1ccc2c(c1)OCCO2 (stereo not given),-0.057
22,CC(C)Cc1nc(N2CCOCC2)c(C#N)c2c1COC(C)(C)C2,2.42
23,COC(=O)Cc1c[nH]c2cccc(OCC(O)CN(Cc3ccccc3)C(C)C)c12 (stereo not given),0.637

row,Structure (SMILES),z-score
1,Cc1ccc(S(=O)(=O)N2CCN(CCO)CC2)cc1-c1nnc2c3ccccc3c(C)nn12,-0.156
2,O=C(Nc1ccccc1C(=O)N/N=C/c1ccco1)c1ccccc1,3.37 (active)
3,CC(C)(C)c1ccc(C(=O)NC(=S)Nn2cnnc2)cc1,3.11 (active)
4,CCOc1ccc(NC(=O)CCNc2c(N3CCCC3)c(=O)c2=O)cc1,-0.437
5,COc1ccc(Cl)cc1N(C)C(=O)CCc1nc(-c2ccc(C)cc2)no1,0.139
6,CCn1c(NC(=O)Nc2cccc(C)c2C)cc2sccc21,3.12 (active)
7,Cc1nn(CC(=O)Nc2ccc(Cl)c(S(=O)(=O)N(C)C)c2)c(C)c1[N+](=O)[O-],4.55 (active)
8,O=C(NCc1ccco1)C(c1ccc(F)cc1)N(CC1CCCO1)C(=O)Cn1nnc2ccccc21 (stereo not given),-0.299
9,Cn1c(=O)c2c(ncn2CC(=O)OCC(=O)Nc2ccccc2Cl)n(C)c1=O,-0.159
10,CCOC(=O)c1ccc(NC(=O)Nc2ccc(OC)c(OC)c2)cc1,6.79 (active)
11,CC(NC(=O)C1CCN(S(=O)(=O)c2cc([N+](=O)[O-])ccc2Cl)CC1)c1ccccc1 (stereo not given),-0.238
12,COc1ccccc1/C=C1\NC(=S)N(CC2CCCO2)C1=O (stereo not given),0.246
13,O=c1[nH]c2cccnc2n1Cc1ccco1,0.26
14,Fc1ccc(NC(=S)N2CCCCC2)cc1,0.208
15,Cc1c(C(N)=O)sc2ncn(CC(=O)OC(C)C)c(=O)c12,0.619
16,CCOC(=O)N1CCC(N2C(=O)c3ccccc3C2Nc2ccc(C)cc2)CC1 (stereo not given),-0.488
17,CCCc1cc(=O)n2[nH]c(-c3ccccc3)cc2n1,0.844
18,CCC(=O)c1ccc(N2CCCC2)c(F)c1,0.0378
19,O=C(COc1ncnc2ccc(Br)cc12)NCc1ccc2c(c1)OCO2,-0.00987
20,Oc1oc(-c2cccc3ccccc23)nc1/C=N/c1nccs1,7.77 (active)
21,COc1ccccc1NC(=O)CSc1nnc(-c2ccccn2)n1Cc1ccco1,-1.55
22,Cc1ccc(NC(=S)N/N=C/c2ccc(OCCC(C)C)cc2)c(C)c1,0.599
23,Cc1ccc2c(Cl)cc(Cl)c(OCC(=O)NC(=O)NCc3ccco3)c2n1,-0.127
